# In PubChem BioAssay (Tox21):
# Records with an inconclusive call do not appear. Where a call stands in place of a potency, no number is given. Activity calls are given as the source filed them. Unless noted, calls come from the whole dose curve; as a rule, active = well fitted curve in the direction sought with a large enough effect in the repeat runs; inconclusive = weak or mixed curves; inactive = no such curve, though single readings can be large; an effect the other way counts as inactive or inconclusive.
# Tests used:
# [1] = biological target: Luciferin 4-monooxygenase (Photinus pyralis) (UniProt P08659); assay: qHTS assay to identify small molecule inhibitors of firefly luciferase (AID 1224835); note: nearly all actives have a fitted effect of over 25% in size; note: potency is the fitted concentration of half-maximal effect
# Chain of Luciferin 4-monooxygenase (Photinus pyralis) (P08659 whole entry, looked up): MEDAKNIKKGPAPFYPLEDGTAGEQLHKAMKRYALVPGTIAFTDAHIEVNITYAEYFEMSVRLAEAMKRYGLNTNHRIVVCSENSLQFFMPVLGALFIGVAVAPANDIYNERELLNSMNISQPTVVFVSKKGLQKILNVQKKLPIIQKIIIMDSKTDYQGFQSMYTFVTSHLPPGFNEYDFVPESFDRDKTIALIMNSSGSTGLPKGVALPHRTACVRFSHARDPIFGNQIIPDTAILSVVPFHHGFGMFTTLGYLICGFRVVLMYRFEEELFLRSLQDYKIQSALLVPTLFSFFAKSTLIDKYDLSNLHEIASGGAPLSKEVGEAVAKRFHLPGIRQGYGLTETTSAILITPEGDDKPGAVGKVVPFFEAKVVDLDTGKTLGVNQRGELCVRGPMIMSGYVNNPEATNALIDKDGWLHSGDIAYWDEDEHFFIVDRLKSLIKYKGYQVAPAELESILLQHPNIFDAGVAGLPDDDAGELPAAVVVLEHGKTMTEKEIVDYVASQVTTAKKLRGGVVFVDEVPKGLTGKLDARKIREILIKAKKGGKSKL
# Method in brief: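 Inhibition of purified Photinus luciferase is measured by luminescence. Substrate levels (D-luciferin, ATP) sit at their KM values. Each compound is tested in a concentration series.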
# [2] = qHTS assay to identify small molecule agonists of the constitutive androstane receptor (CAR) signaling pathway - cell viability counter screen (AID 1224836); note: nearly all actives have a fitted effect of over 45% in size
# Method in brief: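 HepG2 cells stably carrying hCAR and a CYP2B6-2.2kb reporter; 15-concentration compounds plus PK11195 (final 0.75 uM), 23 hr at 37 C/5% CO2. Viability read by CellTiter-Fluor fluorescence.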
# [3] = qHTS assay to identify small molecule antagonists of the constitutive androstane receptor (CAR) signaling pathway - cell viability counter screen (AID 1224837); note: nearly all actives have a fitted effect of over 45% in size
# Method in brief: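 Cytotoxicity counter-screen: CellTiter-Fluor fluorescence after 23 h compound exposure (15-point qHTS) in double-stable HepG2-CYP2B6-hCAR cells, with 50 nM CITCO added.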
# [4] = biological target: Nuclear receptor subfamily 1 group I member 3 (Homo sapiens) (UniProt Q14994); assay: qHTS assay to identify small molecule antagonists of the constitutive androstane receptor (CAR) signaling pathway (AID 1224838);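 note: HepG2 cells stably expressing hCAR with CYP2B6 luciferase reporter stimulated by CITCO; nearly all actives have a fitted effect of over 40% in size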
# Chain of Nuclear receptor subfamily 1 group I member 3 (Homo sapiens) (Q14994 whole entry, looked up): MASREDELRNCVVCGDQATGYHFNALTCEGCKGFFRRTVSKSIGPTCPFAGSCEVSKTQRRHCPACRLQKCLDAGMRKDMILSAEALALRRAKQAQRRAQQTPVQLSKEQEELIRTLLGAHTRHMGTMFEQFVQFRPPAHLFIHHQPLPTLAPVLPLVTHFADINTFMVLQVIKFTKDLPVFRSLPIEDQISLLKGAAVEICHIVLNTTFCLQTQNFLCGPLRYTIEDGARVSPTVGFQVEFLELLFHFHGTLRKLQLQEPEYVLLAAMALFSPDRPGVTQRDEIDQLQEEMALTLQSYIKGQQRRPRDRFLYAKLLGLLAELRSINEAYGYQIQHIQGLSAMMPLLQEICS
# Method in brief: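 Antagonism measured as luciferase signal (ONE-Glo, 30 min, room temperature) in CAR-stimulated cells: HepG2-CYP2B6-hCAR double-stable line exposed 24 hr at 37 C to compound in a 15-point series plus 50 nM CITCO.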
# [5] = biological target: Nuclear receptor subfamily 1 group I member 3 (Homo sapiens) (UniProt Q14994); assay: qHTS assay to identify small molecule agonists of the constitutive androstane receptor (CAR) signaling pathway (AID 1224839); note: potency is the fitted concentration of half-maximal effect; nearly all actives have a fitted effect of over 15% in size
# Method in brief: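 HepG2 cells stably co-transfected with hCAR and a CYP2B6-2.2kb luciferase reporter; compounds at 15 concentrations with 0.75 uM PK11195 present. After 24 hr at 37 C, luciferase read by ONE-Glo luminescence.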
# [6] = qHTS assay to identify small molecule antagonists of the estrogen related receptor signaling pathway with the pleiotropic PPARgamma coactivator (PGC) from Tox21 10K library - cell viability counter screen (AID 1224840; active = well fitted cell-killing curve with a large enough effect in the repeat runs, not every such curve was filed as active; note: nearly all actives have a fitted effect of over 40% in size)
# Method in brief: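 Counter-screen for cytotoxicity: after 17.5 h compound exposure at 37 C, CellTiter-Fluor reagent added to PGC/ERR cells for 30 min and fluorescence read. Cells were seeded at 2,000 per well 6 h before dosing.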
# [7] = qHTS assay to identify small molecule agonists of the hypoxia (HIF-1) signaling pathway - cell viability counter screen (AID 1224844; calls by dose curve; note: nearly all actives have a fitted effect of over 50% in size)
# Method in brief: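 Cytotoxicity measured by CellTiter-Glo ATP luminescence in the wells also read for beta-lactamase signal. Cells were HRE-bla ME-180 (2,000/well, 0.5% dialyzed FBS), exposed to compounds for 17 h at 37C.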
# [8] = qHTS assay to identify small molecule agonists of H2AX (AID 1224845; active = well fitted activation curve with a large enough effect in the signal ratio in the repeat runs, not every such curve was filed as active; the % refers to the signal ratio)
# Method in brief: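 Phospho-H2AX Ser139 measured by HTRF (ex 320 nm; em 665 and 620 nm) after 24 hr antibody incubation. Compounds, 15 concentrations, 0.76% DMSO, were applied to CHO-K1 cells for 3hr at 37C before lysis.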
# [9] = qHTS assay to identify small molecule agonists of H2AX - cell viability counter screen (AID 1224847; calls by dose curve; note: nearly all actives have a fitted effect of over 30% in size; note: potency is the fitted concentration of half-maximal effect)
# Method in brief: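 CHO-K1 cells plated overnight at 37C, then exposed 3 h at 37C to compounds at 15 concentrations (0.76% DMSO final). Viability by CellTiter-Glo luminescence after 30 min at room temperature.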
# [10] = qHTS assay to identify small molecule antagonists of the estrogen related receptor (ERR) signaling pathway from Tox21 library (AID 1224848); note: nearly all actives have a fitted effect of over 50% in size
# Method in brief: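 Luciferase luminescence (ONE-Glo, 30 min room temperature) was the read-out. Cells of the NTP-supplied ERR line, 2,000 per well, were given 6 h at 37 C before compound addition in DMSO and 18 h exposure at 37 C.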
# [11] = qHTS assay to identify small molecule agonists of the estrogen related receptor (ERR) signaling pathway from Tox21 library (AID 1224849; calls by dose curve; note: nearly all actives have a fitted effect of over 15% in size); details: ERR reporter cell line, ONE-Glo luciferase, 18 h; at 92.4 µM (top of the series) unless noted
# Method in brief: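 Luminescent agonist read-out (One-Glo, 30-minute room-temperature incubation) following 18-hour compound treatment at 37 C of the ERR cell line, which had been plated 6 hours before dosing.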
# [12] = qHTS RealTime-Glo MT Cell Viability Assay in HepG2 cells - 24 hour (AID 1224867); note: nearly all actives have a fitted effect of over 50% in size
# Method in brief: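 Cell number in HepG2 cultures estimated from NanoLuc luminescence generated by metabolic reduction of a prosubstrate by living cells. The homogeneous, nonlytic format allowed repeated reads at 0, 8, 16, 24, 32 and 40 h of compound exposure.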
# [13] = qHTS RealTime-Glo MT Cell Viability Assay in HEK293 cells - 32 hour (AID 1224868); note: nearly all actives have a fitted effect of over 50% in size; note: potency is the fitted concentration of half-maximal effect
# Method in brief: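 Homogeneous bioluminescent viability format in HEK293 cells (600 cells/well). Following 5 h at 37 C/5% CO2, 23 nL compound was pintooled; the signal was measured repeatedly during 40 h incubation.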
# [14] = A CellTox Green Cytotoxicity Assay to monitor cytotoxicity in HEK293 cells - 0 hour (AID 1224869); note: nearly all actives have a fitted effect of over 50% in size
# Method in brief: (§1)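 Fluorescence from a DNA-binding dye excluded by viable cells was measured repeatedly in the same HEK293 wells (600 cells/well) during continuous compound exposure at 37 C. Each assay gives one read point: 0, 8, 16, 24, 32 or 40 h.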
# [15] = qHTS RealTime-Glo MT Cell Viability Assay in HepG2 cells - 40 hour (AID 1224870); note: nearly all actives have a fitted effect of over 50% in size
# Method in brief: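 Real-time viability: cells seeded at 600 per well together with NanoLuc and cell-permeant prosubstrate, compounds added after 5 h incubation. Luminescence tracked at 0, 8, 16, 24, 32 and 40 h of exposure.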
# [16] = A CellTox Green Cytotoxicity Assay to monitor cytotoxicity in HEK293 cells - 40 hour (AID 1224871); note: nearly all actives have a fitted effect of over 45% in size
# Method in brief: as §1
# [17] = qHTS assay to identify small molecule agonists of the estrogen related receptor signaling pathway with the pleiotropic PPARgamma coactivator (PGC) from Tox21 10K library (AID 1224842); note: nearly all actives have a fitted effect of over 15% in size
# Method in brief: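 Luminescence from One-Glo (30 min, room temperature) measured after PGC/ERR cells had 18 h at 37 C with pinned compound (23 nL in DMSO). Cells had been seeded at 2,000 per well and pre-incubated 6 h.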
# [18] = biological target: Thyrotropin receptor (Homo sapiens) (UniProt P16473); assay: qHTS assay to identify small molecule agonists of the thyroid stimulating hormone receptor (TSHR) signaling pathway (AID 1224843; calls by dose curve; note: nearly all actives have a fitted effect of over 45% in size)
# Chain of Thyrotropin receptor (Homo sapiens) (P16473 whole entry, looked up): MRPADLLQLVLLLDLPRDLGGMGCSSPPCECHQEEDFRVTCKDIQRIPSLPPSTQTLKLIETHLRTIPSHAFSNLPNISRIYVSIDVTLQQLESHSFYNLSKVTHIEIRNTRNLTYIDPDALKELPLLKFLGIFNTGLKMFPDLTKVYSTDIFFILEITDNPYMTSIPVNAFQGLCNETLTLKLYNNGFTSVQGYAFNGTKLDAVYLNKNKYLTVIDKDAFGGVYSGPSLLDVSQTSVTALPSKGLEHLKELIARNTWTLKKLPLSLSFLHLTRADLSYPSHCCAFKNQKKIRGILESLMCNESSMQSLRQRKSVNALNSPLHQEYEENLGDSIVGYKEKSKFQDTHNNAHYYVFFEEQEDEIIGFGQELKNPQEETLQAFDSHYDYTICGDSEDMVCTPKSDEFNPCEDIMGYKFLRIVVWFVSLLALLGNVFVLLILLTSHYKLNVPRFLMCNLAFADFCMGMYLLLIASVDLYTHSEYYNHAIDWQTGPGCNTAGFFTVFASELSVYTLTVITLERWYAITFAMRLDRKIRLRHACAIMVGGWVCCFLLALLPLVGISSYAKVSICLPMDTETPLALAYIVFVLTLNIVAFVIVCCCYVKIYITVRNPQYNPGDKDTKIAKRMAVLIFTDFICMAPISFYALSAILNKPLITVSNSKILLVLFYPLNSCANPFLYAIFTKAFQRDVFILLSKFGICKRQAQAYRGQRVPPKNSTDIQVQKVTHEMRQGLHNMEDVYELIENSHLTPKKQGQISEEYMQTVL
# Method in brief: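 Agonist activity read as cAMP rise via d2/cryptate HTRF competition, 1 h room-temperature detection, in HEK293 cells expressing TSHR. Fifteen-point titrations, each run in triplicate, with a 30 min room-temperature incubation beforehand.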
# [19] = qHTS assay to identify small molecule agonists of the hypoxia (HIF-1) signaling pathway (AID 1224846; active = well fitted activation curve with a large enough effect in the signal ratio in the repeat runs, not every such curve was filed as active; the % refers to the signal ratio)
# Method in brief: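 Compounds added to ME-180 cells carrying hypoxia-response-element beta-lactamase reporter (0.5% dialyzed FBS, 5 h preplating), 17 h at 37C; agonist activity detected by CCF4-AM B/G FRET read-out.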
# [20] = qHTS assay to identify small molecule antagonists of the estrogen related receptor signaling pathway with the pleiotropic PPARgamma coactivator (PGC) from Tox21 10K library (AID 1224841; call rule not given here)
# Method in brief: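 Luminescence (One-Glo, 30 min at room temperature) after 18 h compound treatment at 37 C of PGC/ERR reporter cells plated at 2,000 cells/well and settled 6 h beforehand.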
Structure (SMILES),Potency [1],Potency [2],Potency [3],Potency [4],Potency [5],Potency [6],Potency [7],Potency [8],Potency [9],Potency [10],"activity change, positive = activation [11]",Potency [12],Potency [13],Potency [14],Potency [15],Potency [16],Potency [17],Potency [18],Potency [19],Potency [20]
Brc1ccc(Oc2ccc(Br)cc2Br)c(Br)c1,35.6 µM (active),inactive,inactive,inactive,54.5 µM (active),inactive,inactive,inactive,113 µM (active),inactive,13% (inactive),inactive,49 µM (active),inactive,inactive,inactive,–,–,–,–
CCOP(=O)(OCC)Oc1cc(C)nc(C(C)C)n1,inactive,inactive,inactive,–,–,inactive,inactive,inactive,inactive,inactive,–,inactive,inactive,–,inactive,inactive,inactive,inactive,inactive,–
C#CC1(O)CCCCC1,inactive,inactive,inactive,–,–,inactive,inactive,–,inactive,inactive,1.06% (inactive),inactive,inactive,inactive,inactive,inactive,inactive,inactive,inactive,inactive
CCN(CC)CCc1c[nH]c2ccccc12,inactive,inactive,inactive,–,–,inactive,inactive,inactive,inactive,–,–,inactive,inactive,inactive,inactive,inactive,–,inactive,inactive,–
